# Values without a mark were called inactive. Inconclusive results are not listed. The source made the active and inactive calls. Unless noted, calls come from the whole dose curve; as a rule, active = well fitted curve in the direction sought with a large enough effect; inconclusive = small, poorly fitted or top-dose-only effect, or another doubt; inactive = no such curve, though single readings can be large; an effect the other way counts as inactive or inconclusive.
# Tests used:
# [1] = AP1 Signaling Pathway (AID 357; active = well fitted curve in either direction with a large enough effect, not every such curve was filed as active;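 note: ME-180 reporter cells stimulated with EGF at its EC50 level; % is set by controls: 0 for no effect and ±100 for the full control effect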); details: ME-180 AP-1-bla reporter, EGF-induced, beta-lactamase ratio, 5 h; at 17.2 µM (top of the series) unless noted
# How it was run: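 AP-1-bla ME-180 cells, Opti-MEM + 0.5% dialyzed FBS, plated overnight 37 °C. Cpd titration + EC50 EGF, 5 h 37 °C. CCF4 2.5 h RT; ex 405, em 460/530 ratio → %activity, AC50.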
# [2] = target: Glucocorticoid receptor (Homo sapiens) (UniProt P04150); test: GR-GFP Redistribution (AID 450;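 active = compounds whose dose series gives a full or clear partial fitted curve of increased nuclear translocation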; note: potency is the fitted concentration of half-maximal effect)
# Glucocorticoid receptor (Homo sapiens), sequence (P04150 whole entry, looked up, the tested form may be a part): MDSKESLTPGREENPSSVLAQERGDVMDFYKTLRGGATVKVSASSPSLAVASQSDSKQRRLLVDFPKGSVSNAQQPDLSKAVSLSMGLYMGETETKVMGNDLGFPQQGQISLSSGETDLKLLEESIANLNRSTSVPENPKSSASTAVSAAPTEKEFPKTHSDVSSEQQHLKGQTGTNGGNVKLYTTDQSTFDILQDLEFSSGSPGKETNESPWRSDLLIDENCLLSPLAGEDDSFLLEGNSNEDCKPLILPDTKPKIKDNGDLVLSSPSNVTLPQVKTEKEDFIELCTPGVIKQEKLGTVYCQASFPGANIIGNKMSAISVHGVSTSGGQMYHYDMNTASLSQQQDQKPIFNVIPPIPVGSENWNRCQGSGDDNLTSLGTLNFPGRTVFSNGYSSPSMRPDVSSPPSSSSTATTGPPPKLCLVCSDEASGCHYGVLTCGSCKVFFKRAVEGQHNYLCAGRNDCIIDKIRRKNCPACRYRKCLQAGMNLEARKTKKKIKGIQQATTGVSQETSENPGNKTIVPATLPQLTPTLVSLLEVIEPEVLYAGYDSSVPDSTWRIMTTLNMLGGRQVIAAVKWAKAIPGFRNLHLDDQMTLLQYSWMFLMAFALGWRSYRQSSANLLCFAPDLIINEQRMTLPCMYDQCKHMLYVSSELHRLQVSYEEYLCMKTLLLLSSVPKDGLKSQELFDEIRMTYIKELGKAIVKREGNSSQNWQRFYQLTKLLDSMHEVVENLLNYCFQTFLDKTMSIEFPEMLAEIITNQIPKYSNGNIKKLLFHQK
# [3] = qHTS Assay for Identification of Small Molecule Agonists for Hypoxia Response Element Signaling Pathway (AID 914; active = well fitted activation curve with a large enough effect in the signal ratio, with a control signal flat, not every such curve was filed as active; the % refers to the signal ratio; note: potency is the fitted concentration of half-maximal effect); details: ME-180 HRE-bla reporter, beta-lactamase ratio, CoCl2, 17 h; activation: active compounds read high
# How it was run: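 HRE-bla ME-180 cells, overnight plating in Opti-MEM with 0.5% dialyzed FBS; cpd titration + EC50 CoCl2, 17 h, 37 degrees Celsius; CCF4 2.5 h RT; 460/530 nm ratio; AC50.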
# [4] = target: Cytochrome P450 1A2 (Homo sapiens) (UniProt P05177); test: p450-cyp1a2 (AID 410; calls by dose curve; note: potency is the fitted concentration of half-maximal effect)
# Cytochrome P450 1A2 (Homo sapiens), sequence (P05177 whole entry, looked up): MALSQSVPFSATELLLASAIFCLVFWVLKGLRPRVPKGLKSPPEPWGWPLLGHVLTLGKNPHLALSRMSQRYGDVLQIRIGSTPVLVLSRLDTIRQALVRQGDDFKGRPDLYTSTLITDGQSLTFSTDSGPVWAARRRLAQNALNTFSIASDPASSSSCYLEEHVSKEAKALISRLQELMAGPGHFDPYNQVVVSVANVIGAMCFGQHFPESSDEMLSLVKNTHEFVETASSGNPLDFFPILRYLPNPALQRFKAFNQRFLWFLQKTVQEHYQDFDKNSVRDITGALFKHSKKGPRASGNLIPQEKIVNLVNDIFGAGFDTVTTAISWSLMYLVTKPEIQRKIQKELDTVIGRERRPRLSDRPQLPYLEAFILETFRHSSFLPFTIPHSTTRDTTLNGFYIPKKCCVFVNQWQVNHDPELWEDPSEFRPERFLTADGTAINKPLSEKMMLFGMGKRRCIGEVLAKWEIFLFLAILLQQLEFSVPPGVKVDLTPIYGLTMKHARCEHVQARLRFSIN
# How it was run: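 Human CYP1A2 (20nM) demethylated Luciferin-ME at its Km (100uM) in 100mM KPO4. After 10 min compound preincubation, NADPH regeneration ran the reaction 60 min at room temperature. Luciferin was read by luminescence, normalized to 57 uM furafylline.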
# [5] = Stat Signaling Pathway (AID 446; active = well fitted curve in either direction with a large enough effect, not every such curve was filed as active;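 note: ME-180 cervical cancer cells given 40 pM IL-6 alongside compound; SIE-controlled beta-lactamase reporter measured as 460/530 nm FRET emission ratio; % is set by controls: 0 for no effect and ±100 for the full control effect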); details: ME-180 (cervical carcinoma) SIE beta-lactamase reporter, IL-6 stimulated, 5 h; at 17.2 µM (top of the series) unless noted
# How it was run: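 IL-6/STAT signaling read in ME-180 cells via an SIE beta-lactamase reporter. Stimulus was 40 pM IL-6 (its AC50) for 5 hrs, so both activation and inhibition register.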
# [6] = target: Glucocorticoid receptor (Homo sapiens) (UniProt P04150); test: GR-EFC Redistribution (AID 451; calls by dose curve; note: potency is the fitted concentration of half-maximal effect); details: CHO-K1 GR-EFC translocation, beta-gal luminescence, 2 h
# How it was run: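 CHO-K1 cells expressing nuclear EA and GR-ED fragments of b-gal; compounds titrated up to 46 uM final, 2 h at 37 C. GR nuclear translocation read as complemented b-gal luminescence after 1 h RT detection.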
# [7] = target: 3',5'-cyclic-AMP phosphodiesterase 4B (Homo sapiens) (UniProt Q07343); test: qHTS Assay for Inhibitors of PDE-IV (AID 607; active = well fitted activation curve with a large enough effect in the main read-out, with a control signal flat, not every such curve was filed as active; note: % of control where 0% means no effect)
# 3',5'-cyclic-AMP phosphodiesterase 4B (Homo sapiens), sequence (Q07343 whole entry, looked up): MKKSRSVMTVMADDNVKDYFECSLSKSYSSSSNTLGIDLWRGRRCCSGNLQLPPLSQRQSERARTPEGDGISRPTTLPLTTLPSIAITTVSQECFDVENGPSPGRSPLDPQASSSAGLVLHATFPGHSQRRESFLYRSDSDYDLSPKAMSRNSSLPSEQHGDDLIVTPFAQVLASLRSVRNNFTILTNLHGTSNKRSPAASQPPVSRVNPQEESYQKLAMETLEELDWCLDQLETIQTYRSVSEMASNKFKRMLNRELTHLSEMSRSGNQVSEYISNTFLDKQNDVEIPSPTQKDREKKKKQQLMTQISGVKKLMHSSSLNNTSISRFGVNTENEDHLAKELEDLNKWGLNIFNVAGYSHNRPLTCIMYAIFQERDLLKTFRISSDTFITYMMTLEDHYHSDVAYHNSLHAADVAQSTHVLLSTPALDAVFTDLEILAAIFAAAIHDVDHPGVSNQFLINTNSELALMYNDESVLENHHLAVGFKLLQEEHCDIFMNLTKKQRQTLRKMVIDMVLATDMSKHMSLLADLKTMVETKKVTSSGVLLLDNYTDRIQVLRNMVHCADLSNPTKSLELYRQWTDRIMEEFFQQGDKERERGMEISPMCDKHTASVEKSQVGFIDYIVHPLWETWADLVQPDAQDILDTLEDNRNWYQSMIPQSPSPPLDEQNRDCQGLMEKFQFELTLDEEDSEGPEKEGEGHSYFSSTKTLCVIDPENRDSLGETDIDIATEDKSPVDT
# How it was run: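 Live HEK293 cells with a modified cyclic nucleotide-gated (CNG) channel report intracellular cAMP via membrane-potential dye fluorescence (ex 535/em 590 nm). Endogenous PDE-IV was targeted. Compounds were tested at up to 22.9 uM final; RO 20-1724 100 uM served as control.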
# [8] = target: Cytochrome P450 3A4 (Homo sapiens) (UniProt P08684); test: qHTS Assay for Inhibitors and Substrates of Cytochrome P450 3A4 (AID 884); note: % is set by controls: 0 for no effect and ±100 for the full control effect; nearly all actives have a fitted effect of over 50% in size
# Cytochrome P450 3A4 (Homo sapiens), sequence (P08684 whole entry, looked up): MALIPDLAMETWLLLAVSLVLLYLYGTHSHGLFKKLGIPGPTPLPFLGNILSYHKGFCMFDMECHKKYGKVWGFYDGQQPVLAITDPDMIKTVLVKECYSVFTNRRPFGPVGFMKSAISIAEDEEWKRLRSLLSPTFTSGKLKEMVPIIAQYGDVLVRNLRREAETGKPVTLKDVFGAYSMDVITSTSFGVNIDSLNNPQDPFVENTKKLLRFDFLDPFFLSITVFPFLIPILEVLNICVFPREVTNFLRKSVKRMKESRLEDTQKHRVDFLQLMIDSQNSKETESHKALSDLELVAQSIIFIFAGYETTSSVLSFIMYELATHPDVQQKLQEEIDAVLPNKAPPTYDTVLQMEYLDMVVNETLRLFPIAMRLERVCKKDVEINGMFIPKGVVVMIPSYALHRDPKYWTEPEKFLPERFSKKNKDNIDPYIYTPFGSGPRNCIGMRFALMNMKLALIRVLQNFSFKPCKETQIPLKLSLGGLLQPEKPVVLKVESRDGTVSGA
# How it was run: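 20 nM human CYP3A4 with 25 uM Luciferin-PPXE (at KM) in 200 mM KPO4, preincubated 10 min with compound; NADPH regeneration started a 60 min RT reaction. Luciferin detected by luminescence, normalized to 57 uM ketoconazole as full inhibition.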
# [9] = target: Cytochrome P450 3A4 (Homo sapiens) (UniProt P08684); test: qHTS Assay for Activators of Cytochrome P450 3A4 (AID 885); note: potency is the fitted concentration of half-maximal effect; nearly all actives have a fitted effect of over 65% in size
# How it was run: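 Quantitative HTS format: compounds preincubated with 20nM human CYP3A4 and Luciferin-PPXE substrate at KM, reaction started by NADPH regeneration, stopped after 60 min, luciferase luminescence read 20 min later.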
# [10] = target: Pyruvate kinase (Leishmania mexicana) (UniProt Q27686); test: qHTS Validation Assay for Inhibitors of Leishmania Mexicana Pyruvate Kinase (AID 945);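 note: 0% = DMSO only neutral control wells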
# Pyruvate kinase (Leishmania mexicana), sequence (Q27686 2-499 E452W): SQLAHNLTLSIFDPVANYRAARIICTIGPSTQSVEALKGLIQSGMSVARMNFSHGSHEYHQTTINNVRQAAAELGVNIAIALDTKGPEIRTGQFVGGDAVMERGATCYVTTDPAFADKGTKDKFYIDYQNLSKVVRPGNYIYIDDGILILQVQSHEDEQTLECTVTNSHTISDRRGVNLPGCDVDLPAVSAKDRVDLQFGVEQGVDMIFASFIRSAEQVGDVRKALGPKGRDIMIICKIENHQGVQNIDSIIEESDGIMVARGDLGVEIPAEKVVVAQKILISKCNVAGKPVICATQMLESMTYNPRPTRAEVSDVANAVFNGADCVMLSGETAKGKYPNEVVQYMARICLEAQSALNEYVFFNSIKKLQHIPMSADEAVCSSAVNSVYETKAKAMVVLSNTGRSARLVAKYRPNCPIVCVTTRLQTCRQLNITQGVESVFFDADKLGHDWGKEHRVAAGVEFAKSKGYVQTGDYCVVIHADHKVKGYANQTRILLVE
# How it was run: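 Luminescent ATP detection (PKLight) after a 1 h room-temperature reaction of 0.2 nM LmPYK E451W mutant with 0.5 mM PEP and 0.1 mM ADP at pH 7.2. Activity is normalized to DMSO-only control wells.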
# [11] = target: Pyruvate kinase PKM (Homo sapiens) (UniProt P14618); test: qHTS Assay for Activators of Human Muscle Pyruvate Kinase (AID 954; active = well fitted curve in the direction sought with a large enough effect, not every such curve was filed as active;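 note: 0% = uninhibited enzyme and -100% = no enzyme or full thiadiazolimine inhibition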)
# Pyruvate kinase PKM (Homo sapiens), sequence (P14618 whole entry, looked up): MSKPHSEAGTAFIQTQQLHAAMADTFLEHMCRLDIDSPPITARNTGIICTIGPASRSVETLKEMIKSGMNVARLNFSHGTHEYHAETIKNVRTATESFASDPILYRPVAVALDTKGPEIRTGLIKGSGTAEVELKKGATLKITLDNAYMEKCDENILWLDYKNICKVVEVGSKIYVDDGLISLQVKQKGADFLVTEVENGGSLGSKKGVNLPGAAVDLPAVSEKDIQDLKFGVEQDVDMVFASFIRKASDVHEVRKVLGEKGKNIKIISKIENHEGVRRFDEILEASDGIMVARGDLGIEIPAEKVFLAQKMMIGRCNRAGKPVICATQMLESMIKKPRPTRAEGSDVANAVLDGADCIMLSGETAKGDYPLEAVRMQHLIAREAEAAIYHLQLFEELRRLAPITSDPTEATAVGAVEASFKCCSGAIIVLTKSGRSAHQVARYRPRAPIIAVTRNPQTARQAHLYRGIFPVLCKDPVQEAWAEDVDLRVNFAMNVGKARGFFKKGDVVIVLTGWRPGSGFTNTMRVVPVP
# How it was run: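 Enzyme was run at intermediate activity so both inhibitors and activators could be detected. ATP formed from ADP and PEP by 0.1 nM human PKM2 during a 1 h room-temperature incubation was quantified by coupled luciferase luminescence.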
# [12] = target: Alpha-galactosidase A (Homo sapiens) (UniProt P06280); test: Counterscreen for Glucocerebrosidase Inhibitors: qHTS Assay for Human alpha-Galactosidase at pH 4.5 (AID 992); note: 0% is about no effect
# Alpha-galactosidase A (Homo sapiens), sequence (P06280 whole entry, looked up): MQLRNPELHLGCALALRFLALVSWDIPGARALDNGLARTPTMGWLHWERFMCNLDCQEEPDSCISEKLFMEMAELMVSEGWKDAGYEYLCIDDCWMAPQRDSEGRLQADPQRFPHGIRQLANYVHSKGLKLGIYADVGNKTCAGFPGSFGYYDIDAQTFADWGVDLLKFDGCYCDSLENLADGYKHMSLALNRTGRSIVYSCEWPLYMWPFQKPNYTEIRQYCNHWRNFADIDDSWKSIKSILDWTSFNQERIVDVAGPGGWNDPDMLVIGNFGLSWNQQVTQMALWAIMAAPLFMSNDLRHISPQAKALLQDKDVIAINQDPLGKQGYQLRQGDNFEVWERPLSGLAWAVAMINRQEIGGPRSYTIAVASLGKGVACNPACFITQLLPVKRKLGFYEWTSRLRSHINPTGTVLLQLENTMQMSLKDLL
# How it was run: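 Read-out is 4-methylumbelliferone fluorescence (365 nm excitation, 440 nm emission) after a pH 10 NaOH/glycine stop. Reactions held 2 nM enzyme and 80 uM substrate at pH 4.5 for 20 min at room temperature.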
# [13] = target: Mitogen-activated protein kinase 10 (Mus musculus) (UniProt Q61831); test: JNK3 AlphaScreen Assay (AID 530; active = well fitted curve in either direction with a large enough effect, not every such curve was filed as active;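 note: kinase came from lysate of stimulated human HepG2 cells; signal reports phosphorylation of biotinylated GST-cJun 1-79 at Ser73 with 10 µM ATP; % is set by controls: 0 for no effect and ±100 for the full control effect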)
# How it was run: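 qHTS format: compounds tested as titrations against IL-1beta/TNF-alpha-activated HepG2 lysate JNK3 with biotin-GST-cJun substrate and 10 uM ATP at room temperature. Loss of anti-phospho-cJun AlphaScreen signal indicates inhibition.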
# [14] = target: Muscarinic acetylcholine receptor M1 (Rattus norvegicus) (UniProt P08482); test: qHTS Assay for Antagonists of Acetylcholine Muscarinic M1 Receptor: Kinetic Measurement of Intracellular Calcium Response (AID 943); note: potency is the fitted concentration of half-maximal effect; nearly all actives have a fitted effect of over 75% in size
# Muscarinic acetylcholine receptor M1 (Rattus norvegicus), sequence (P08482 whole entry, looked up): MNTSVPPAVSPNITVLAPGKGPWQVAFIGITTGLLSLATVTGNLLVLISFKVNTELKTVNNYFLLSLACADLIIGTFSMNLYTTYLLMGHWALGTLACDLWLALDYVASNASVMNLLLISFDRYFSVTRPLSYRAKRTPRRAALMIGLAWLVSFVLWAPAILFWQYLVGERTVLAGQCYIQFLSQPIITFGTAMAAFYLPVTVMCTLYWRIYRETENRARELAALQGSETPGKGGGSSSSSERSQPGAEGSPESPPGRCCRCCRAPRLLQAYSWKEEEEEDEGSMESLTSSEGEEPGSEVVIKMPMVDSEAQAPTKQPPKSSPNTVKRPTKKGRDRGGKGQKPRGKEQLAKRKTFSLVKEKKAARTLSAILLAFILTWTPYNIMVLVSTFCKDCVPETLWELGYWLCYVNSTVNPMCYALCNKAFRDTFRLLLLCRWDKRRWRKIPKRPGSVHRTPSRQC
# How it was run: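 CHO cells stably expressing rat M1 were loaded with no-wash Fluo-4 dye for 1 h at 37C, pre-incubated 10 min with compound, then challenged with EC80 carbachol (100 nM final); kinetic calcium read 4 min, peak/basal ratio.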
# [15] = target: alpha-glucosidase (Oryza sativa, rice) (UniProt Q653V4); test: Counterscreen for Glucocerebrosidase Inhibitors: qHTS Assay for Rice alpha-Glucosidase at pH 5.0 (AID 997);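 note: 0% = full activity with enzyme and -100% = basal without enzyme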
# How it was run: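 Rice alpha-glucosidase (4 nM final) with 400 uM 4-methylumbelliferyl-alpha-D-glucopyranoside in citrate buffer pH 5.0, 20 min at room temperature, stopped at pH 10; fluorescence 365/440 nm, compounds 0.7 nM–77 uM, AC50 from Hill fits.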
smiles,measurement,setting,value
CCNC(=O)c1cc2c(=O)n3cccc(C)c3nc2n(CCc2ccccc2)c1=N,"activity change, negative = inhibition",[1],20.4%
same,Potency,[2],> 20.6 µM
same,Potency,[3],10 µM (active)
Fc1ccc2[nH]c3c(N4CCSCC4)ncnc3c2c1,"activity change, negative = inhibition",[1],-16.7%
same,Potency,[2],> 20.6 µM
COCCNC(=O)c1c(N)n(CCC2=CCCCC2)c2nc3ccccc3nc12,"activity change, negative = inhibition",[1],28.7%
same,Potency,[2],> 20.6 µM
same,Potency,[3],10 µM (active)
C=CCN1CCc2c(cc(O)c(O)c2Br)[C@H](c2ccccc2)C1,Potency,[4],12.6 µM (active)
same,"activity, negative = inhibition",[5],7.2% [at 38 µM]
same,Potency,[2],> 46 µM
same,Potency,[6],> 46 µM
same,Potency,[7],inactive
same,Potency,[8],inactive
same,Potency,[9],20 µM (active)
same,Potency,[10],inactive
same,outcome,[11],inactive
same,outcome,[12],inactive
CNCC[C@H](Oc1ccccc1C)c1ccccc1,Potency,[4],15.8 µM (active)
same,"activity, negative = inhibition",[5],-13.9% [at 38 µM]
same,Potency,[2],> 46 µM
same,Potency,[6],> 46 µM
same,Potency,[13],inactive
same,Potency,[14],11.2 µM (active)
same,Potency,[10],inactive
same,outcome,[11],inactive
same,outcome,[12],inactive
same,outcome,[15],inactive
COc1cccc(-c2nc(NCC3CCCO3)c3ccccc3n2)c1O (stereo not given),"activity change, negative = inhibition",[1],-22.6%
same,Potency,[2],> 20.6 µM

# Reference: PubChem BioAssay (NCATS)
